Assay results as given in PubChem BioAssay.
Unmarked numbers belong to inactive results. No rule for the calls is given here.

Target: Pantothenate synthetase (Mycobacterium tuberculosis (strain ATCC 25618 / H37Rv)) (UniProt P9WIL5)
Test: Coupled enzyme confirmation of inhibitors against recombinant Mtb PanC (AID 375);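 also: 0% = full reaction with vehicle and 100% = no enzyme background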
Conditions: coupled enzyme assay; at 10 µM, active compounds read high

Pantothenate synthetase (Mycobacterium tuberculosis (strain ATCC 25618 / H37Rv)), sequence (P9WIL5 whole entry, looked up): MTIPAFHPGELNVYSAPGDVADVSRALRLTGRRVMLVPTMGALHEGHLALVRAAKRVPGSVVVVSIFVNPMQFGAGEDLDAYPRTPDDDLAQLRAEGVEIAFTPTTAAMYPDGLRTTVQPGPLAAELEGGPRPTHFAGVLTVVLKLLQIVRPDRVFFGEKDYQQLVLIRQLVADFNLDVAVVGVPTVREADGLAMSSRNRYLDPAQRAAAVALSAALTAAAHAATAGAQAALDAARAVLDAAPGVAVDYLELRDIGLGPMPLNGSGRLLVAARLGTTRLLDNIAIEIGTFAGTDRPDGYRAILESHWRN

## CCOC(=O)N1CCN(C(=O)c2ccc3c(SCC(=O)O)c4c(nc3c2)CCCC4)CC1
  inhibition: 0%

## Cc1ncc([N+](=O)[O-])n1CCO
  inhibition: 1%

## CC1CCCCC1NC(=O)COc1ccc(-n2cnnn2)cc1 (stereo not drawn)
  inhibition: 0%

## CCOCCCn1c(=S)[nH]c2cc3c(cc2c1=O)OCO3
  inhibition: 0%

## CCOC(=O)N1CCN(C(=O)C(NS(=O)(=O)c2cccc3nsnc23)c2ccccc2)CC1 (stereo not drawn)
  inhibition: 0%

## COc1cccc(OC)c1OCCNCCO
  inhibition: 2%

## Cc1c(C(=O)OCc2ccccc2)[nH]c2c1C(=O)CC(c1ccco1)C2 (stereo not drawn)
  inhibition: 1%

## Cc1ccnc2c(N3C(=O)C4C5C=CC(C5)C4(C)C3=O)cccc12 (stereo not drawn)
  inhibition: 0%

## COc1cc(C(=O)Nc2cc(-c3ccccc3)[nH]n2)cc(OC)c1OC
  inhibition: 5%

## Cc1cccc2cc(CN(Cc3nnnn3C3CCCC3)C3CCCCC3)c(=O)[nH]c12
  inhibition: 4%

## CC1CCCN(S(=O)(=O)c2coc(C(N)=O)c2)C1 (stereo not drawn)
  inhibition: 0%

## Cc1cccn2c(=O)c3cc(C(=O)NC4CCCC4)c(=N)n(C4CCCC4)c3nc12
  inhibition: 0%

## Cc1ccc(C)c(S(=O)(=O)NCc2ccc(C(=O)N3CCN(C)CC3)cc2)c1
  inhibition: 0%

## O=C(O)C1CC=CCC1C(=O)NCc1ccccc1 (stereo not drawn)
  inhibition: 1%

## Cc1cc(C)n(Cc2nc3ccccc3n2C)n1
  inhibition: 0%

## CN1CCN(C(=O)CCC(=O)c2ccc(F)cc2)CC1
  inhibition: 9%

## CCOC(=O)c1ccc2[nH]c3c(c2c1)CCCCC3=O
  inhibition: 0%

## O=C(CCC(=O)N1CCc2ccccc2C1)N1CCN(S(=O)(=O)c2ccccc2)CC1
  inhibition: 0%

## CC(O)c1n(C)c(Cl)c[n+]1C (stereo not drawn)
  inhibition: 3%

## CC(C)NC(=O)c1ccc2c(c1)nnn2C
  inhibition: 0%

## CCC(=O)Nc1c(C#N)c2nc3ccccc3nc2n1-c1ccccc1C
  inhibition: 16%

## CCSc1nc2c(c(=O)[nH]1)C(c1cccnc1)C(C(=O)OC(C)C)=C(C)N2 (stereo not drawn)
  inhibition: 0%

## COc1ccc(C(C(C(=O)c2ccco2)N2CCOCC2)N2CCOCC2)cc1 (stereo not drawn)
  inhibition: 11%

## O=C(NCC1CCCO1)c1ccc(N2CCCCC2)nc1 (stereo not drawn)
  inhibition: 0%

## CC(C)(C)SCCNC(=O)COc1ccc(Cl)cc1
  inhibition: 0%

## O=c1c2ccccc2nc(SCc2nnc(-c3ccccc3Br)o2)n1-c1ccccc1
  inhibition: 0%

## N#Cc1ccc(CSc2nnc(-c3cccs3)n2-c2ccccc2)cc1
  inhibition: 0%

## COc1cc2c(=O)n(Cc3ccccc3)c(=O)n(CC(=O)NCc3ccco3)c2cc1OC
  inhibition: 7%
